The campaign covered roughly 68,000 compounds. About 2,700 (4%) showed an effect of 50% or more. This excerpt belongs to a sample that is enriched for strong results.

The subject of the experiment is Plasmodium berghei. Put plainly: Screen against P. berghei liver stage (PbLuc), transformed with Luciferase, at 2uM. Type of experiment: functional, HepG2. The note with it: tested at 2 uM.
In the case of `O=S(=O)(NCC1(O)CCCC1)c1ccccc1Br`, the INHIBITION is reported as 32.07%.

`CN(C(=O)c1cccc(C#N)c1)c1nnc(C2CCOC2)s1` (centres undefined): the INHIBITION is on record as 53.95%.

Take `CCCNC(=O)CN1CCOC(c2ccc(Br)cc2)C1` (centres undefined): the INHIBITION is reported as 15.82%.

On to `CC(C)[C@H]1CN(CCCO)C[C@@H]1NC(=O)CCS(C)(=O)=O`, for which the INHIBITION came out at 25.9%.

For the molecule `O=C(OC1CCC1)c1ncccc1OCC(F)(F)F`, the INHIBITION amounted to 21.72%.

Regarding `CS(=O)(=O)N1CCOCC2(CCN(Cc3ccc[nH]3)CC2)C1`, the INHIBITION is listed as -14.21%.

In the case of `CCc1nnsc1C(=O)NC1CCN(CCOc2ccc(Br)cc2)CC1`, the INHIBITION was found to be 62.51%.

Consider `O=C(c1cccnc1O)N(CCO)Cc1cc(Br)ccc1F`, for which the INHIBITION is 52.89%.

As to `CCO[C@@H]1CCN(C(=O)N(C)C)[C@@H]1Cc1cnn(C)c1`, the INHIBITION is 63.84%.

With `CCN(C)C(=O)c1cc(-c2ccn(C(C)C)n2)n2ccccc12`, the INHIBITION is on record as -8.84%.

With `Cc1cnn(CC2CCCN2CC(=O)N(C)CCC#N)c1` (centres undefined), the INHIBITION is given as -31.3%.

`CCOc1ccccc1CCNC(=O)NCC(O)c1cccs1` (centres undefined): the INHIBITION is -23.79%.

In the case of `CCn1c(N)nc2cc(C(=O)N3CCCN(C)CC3)cnc21`, the INHIBITION is on record as 63.1%.

On to `Cc1noc(C)c1CN1C(=O)[C@@H]2CC[C@H]1CN(C(=O)c1cscn1)C2`, for which the INHIBITION was -13.89%.

On to `CCN1CC2(CCC1=O)CCN(Cc1cccc(OC(F)F)c1)CC2`, for which the INHIBITION was found to be -1.38%.

On to `COC(=O)c1ncccc1N1CCCCC1`, for which the INHIBITION stood at -18.04%.

Regarding `Cc1cc(C)cc(NC(=O)Nc2c(O)c3ccccc3oc2=O)c1`, the INHIBITION was 19.49%.

With `c1cncc(N2CCOCC3(CCCN(Cc4cccs4)C3)C2)c1` (centres undefined), the INHIBITION is -26.24%.

With `CN(CC(=O)N1CCC(Oc2ccc(C(F)(F)F)cn2)CC1)S(C)(=O)=O`, the INHIBITION was 17.26%.

For `CC1CCCCN1C(=O)c1nc2c(n1C(C)C)CCN(C)C2` (centres undefined), the INHIBITION is on record as -19.99%.

As to `CCCc1noc(CCC(=O)N2CCCC2c2ccc(OC)cc2)n1` (centres undefined), the INHIBITION is on record as 30.29%.

As for `CC(C)c1[nH]c2ncccc2c1CN1CCOCC1`, the INHIBITION turned out to be 68.53%.

Turning to `CC(=O)N1CCCN(C(=O)c2cnc(OC(C)C)c(Cl)c2)CC1`, the INHIBITION is listed as 31.51%.

In the case of `Cc1noc(C)c1S(=O)(=O)N1CCC(Oc2cccnn2)CC1`, the INHIBITION came out at -12.23%.

In the case of `Cn1cc(-c2nc(CN3CCN(CCO)CC3)cs2)cn1`, the INHIBITION is recorded as 53.03%.

With `CC(C)Cc1cc(NC(=O)c2ccncc2)n(C)n1`, the INHIBITION is 25.46%.

Turning to `CN(Cc1nccn1CC(F)(F)F)C(=O)c1cccc(N(C)C)c1`, the INHIBITION worked out at 27.53%.

On to `Nc1ncc(-c2ccc(C(F)(F)F)cc2)c(C2CCCNC2)n1` (centres undefined), for which the INHIBITION is -10.58%.

With `C[C@@H]1CN(Cc2nc(C(N)=O)no2)CC[C@@]1(O)C1CC1`, the INHIBITION was determined as 59.1%.

Consider `O=C(CC1Cn2ncnc2NC1=O)Nc1cccc(C(F)(F)F)c1` (centres undefined), for which the INHIBITION amounted to 0%.

As for `CCCN1CCC[C@]2(CCC(=O)N2Cc2ccncc2)[C@H]1CC`, the INHIBITION was 32.59%.

For the molecule `O=C(O)c1csc(S(=O)(=O)Nc2cccc(OC(F)F)c2)c1`, the INHIBITION worked out at -56.15%.

On to `CSCCc1nc(-c2ccc3c(c2)OCO3)n(C)n1`, for which the INHIBITION is reported as 12.74%.

Take `Cc1ccc(Cl)cc1N1CCC(CNC(=O)Cn2cccn2)C1` (centres undefined): the INHIBITION is recorded as -48.41%.

Take `COCC(NC(=O)NCc1sccc1C)c1ccco1` (centres undefined): the INHIBITION is on record as -6.4%.

For the molecule `Cc1nn(Cn2ccc(C(=O)N3CCCCCC3)n2)c(C)c1Cl`, the INHIBITION was determined as 7.68%.

For the molecule `O=C(NCc1ccccn1)[C@]12COC[C@H]1CN(Cc1ccsc1)C2`, the INHIBITION is 42.62%.

For `Cc1nc(N2CCN3CCCCC3C2)nc2cc(S(C)(=O)=O)ccc12` (centres undefined), the INHIBITION came to -15.11%.

Consider `Cn1cnnc1S(=O)(=O)C1CCN(C(=O)c2ccco2)CC1`, for which the INHIBITION amounted to 31.78%.

Take `Cc1cncc(C(=O)N2C[C@@H](C(=O)O)[C@H](C(C)C)C2)c1`: the INHIBITION is 44.23%.

For the molecule `Cc1nn(C)c(C)c1-c1cnc(C2CCCN(C)C2)cn1` (centres undefined), the INHIBITION was determined as 22.81%.

In the case of `O=C(CCNS(=O)(=O)c1ccc(F)cc1)NCc1ccoc1`, the INHIBITION is given as 12.01%.

As for `O=C(c1ccc[nH]1)N1CCc2ccc(S(=O)(=O)N3CCOCC3)cc2C1`, the INHIBITION is on record as -19.95%.

As to `NCC1CCCCN1Cc1cc(O)c2cccc(F)c2n1` (centres undefined), the INHIBITION worked out at -20.95%.

Regarding `Cn1ccnc1CCNS(=O)(=O)c1ccc(Br)cc1`, the INHIBITION was -16.21%.

Turning to `Cc1ccc(CN2C[C@H](N3CCOCC3)[C@@H]3OCCC[C@@H]32)o1`, the INHIBITION is on record as 63.23%.

Regarding `O=C(O)c1cc(S(=O)(=O)Nc2ccc(F)cc2F)cc2c1OCCO2`, the INHIBITION is reported as -29.54%.

In the case of `CSc1sc2c(O)cc(=O)[nH]c2c1C(N)=O`, the INHIBITION is recorded as 15.96%.

For the molecule `Cc1cc(CNCCNS(C)(=O)=O)sc1Br`, the INHIBITION was 20.76%.

As for `N#Cc1ccc(N2CCC3(CCC(=O)N3CCN3CCCC3)CC2)nc1`, the INHIBITION came out at 52.96%.

Turning to `Cc1ncc(CNCC(C)O)c2cc(C(=O)c3ccc(Br)cc3)oc12` (centres undefined), the INHIBITION stood at -4.01%.

As to `COc1cccc(S(=O)(=O)NC(=O)CC2CCCC2)c1`, the INHIBITION was 14.02%.

As to `COc1cccc(-n2cc(CN(C)C(=O)c3cnc(O)cn3)cn2)c1`, the INHIBITION was -6.27%.

As for `Cc1ccc(N2CCC(N3C[C@@H](CN(C)C)[C@@H](CO)C3)CC2)cc1`, the INHIBITION is given as 27.85%.
